Bioassay records deposited in PubChem BioAssay by National Center for Advancing Translational Sciences (NCATS).
Only some compounds are listed: those with a hit (about 21% of all), similar ones and a draw of the others.
AMA1 RON2 block – qHTS for Inhibitors of AMA1-RON; Towards Development of Antimalarial Drug Lead: Primary Screen; Plasmodium falciparum AMA1 (3D7) - RON2 peptide interaction; AlphaScreen AMA1-biotinylated RON2 peptide binding; Potency, µM (top dose mostly 58.2 µM), actives largely listed as inhibitors; 360,000 compounds, 0.2% hits; also: nearly all actives have a fitted effect of over 45% in size
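AMA1 (3D7) with his tag at 25 nM final met compounds first, then biotinylated RON2 peptide at 25 nM; detection used donor plus acceptor beads, 10 µg/mL apiece, read by AlphaScreen after 30 min at room temperature.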
Pf growth 96h – Primary qHTS for delayed death inhibitors of the malarial parasite plastid, 96 hour incubation. AID 504834, 2011. 320,000 compounds, 6.9% hits. Potency, µM (titrated, usually from 28.7 µM), most hits filed as inhibitors. P. falciparum luciferase reporter growth, 96 h
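Delayed-death screen, second-generation endpoint: infected erythrocytes, 2% hematocrit, 0.05% parasitemia final; 96 hours at 37 C, 5% CO2; luciferase detection reagent; luminescence decrease equals reduced growth.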
Shiga toxin inh – A qHTS for Small Molecule Inhibitors of Shiga Toxin; Vero cells, Shiga toxin protein synthesis inhibition reporter; inhibition, % at 38.7 µM; 290,000 compounds, 9.2% hits; AID 2315, 2010; in the data active = inhibition mostly above about 28%, no sharp cut-off; inactive = mostly below about 43%
HCV inh – qHTS Assay for Inhibitors of Hepatitis C Virus (HCV) | Huh7.5.1 HCVcc-Cre infection, luciferase reporter, 44 h | Potency, µM (series often up to 41.8 µM), hits mostly inhibitors | 340,000 compounds, 3.4% hits
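Whole-lifecycle infectious HCVcc-Cre system; cells 1,000/well, compound then virus (~0.5 moi) added 4 h after plating, 44 h culture. Luciferase read 15 sec following 15 min substrate incubation, room temp.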
Pf growth 48h – Primary qHTS for delayed death inhibitors of the malarial parasite plastid, 48 hour incubation; 310,000 compounds, 5.9% hits; Potency, µM (doses to about 28.7 µM), most hits filed as inhibitors; P. falciparum luciferase growth in erythrocytes, 48 h; AID 504832, 2011
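Firefly luciferase activity from engineered P. falciparum reports growth; inhibitors lower the luminescent signal. Cultures contained 2% hematocrit erythrocytes at 0.1% final parasitemia.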
CHX counter – Cycloheximide Counterscreen for Small Molecule Inhibitors of Shiga Toxin; cell reporter, cycloheximide protein synthesis inhibition counterscreen; max response, %; 300,000 compounds, 12% hits; in the data active = max response mostly above about 13%, no sharp cut-off; inactive = mostly below about 14%; also: read at 38.3 µM for the half of the compounds with a filed dose
Of the large screens only hits and unclear results are named; the others gave an inactive call. Unless noted, calls follow the shape of the dose curve; as a rule, active = well fitted curve in the direction sought with a large enough effect; inconclusive = small, poorly fitted or top-dose-only effect, or another doubt; inactive = no such curve, though single readings can be large; an effect the other way counts as inactive or inconclusive.

CC(=O)Nc1ccc2nc(C3CC3)n(Cc3ccc(Cl)cc3)c(=O)c2c1	Shiga toxin inh 49, HCV inh inconclusive, CHX counter 23
Cc1ccccc1OCC(O)Cn1nnc2ccccc21 (stereo not drawn)	Pf growth 96h inconclusive, Shiga toxin inh 79, CHX counter 50
CCOc1ccc(-c2nnc(-c3ccccc3)o2)cc1	Pf growth 96h 2.08µM, Shiga toxin inh 77.0, CHX counter 28.9
CC(C)(C)n1ncc2c(=O)n(CC(=O)NCc3ccc(F)cc3)cnc21	Pf growth 96h 13µM, Shiga toxin inh 54, CHX counter 27
COC1=CC(=O)O[C@H](/C=C/c2ccc3c(c2)OCO3)C1	none (no result: AMA1 RON2 block, Pf growth 96h, HCV inh, Pf growth 48h)
C/C(CC(=O)Nc1ccccc1C(F)(F)F)=N\NC(=O)c1cnccn1	none (no result: Pf growth 96h, Shiga toxin inh, Pf growth 48h, CHX counter)
Cc1ccc(S(=O)(=O)N(C)C)cc1NC(=O)CCc1ccccc1	none
Nc1cccc(C(=O)N/N=C/c2ccsc2)c1	Shiga toxin inh 54, CHX counter 33
COc1ccc(-c2nc[nH]c2[N+](=O)[O-])cc1	Pf growth 96h inconclusive
Cc1cccc(NC(=S)N2CCC(N(C)CC3CCCO3)CC2)c1 (stereo not drawn)	Pf growth 96h inconclusive
O=C(Cn1nnc(-c2cccs2)n1)NCc1ccccc1	none
Cc1cccc(NC(=O)c2ccc(S(=O)(=O)N(C)C)cc2)c1	HCV inh inconclusive, CHX counter 16
Cc1ccc(/C=C2\SC(N)=NC2=O)s1	none
CS(=O)(=O)c1ccc2nc(NC(=O)C3CC3)sc2c1	none (no result: Pf growth 96h, Shiga toxin inh, Pf growth 48h, CHX counter)
COc1ccc(NC(=O)COC(=O)CCOc2ccccc2C)cc1Cl	none (no result: Shiga toxin inh, CHX counter)
Cc1cc(C(F)(F)F)nc(SCCN2CCOCC2)c1C#N	none
CCOC(=O)[C@@H]1[C@H]2COc3ccccc3[C@H]2N2C(=O)N(c3ccc(OC)cc3)C(=O)[C@]12C	Pf growth 96h inconclusive
COC(=O)CNC(c1ccccc1)c1cc(C)ccc1NC(=O)CNC(=O)OCc1ccccc1 (stereo not drawn)	Pf growth 48h 13µM (no result: Pf growth 96h)
C[C@@H]1CN([C@@H](C)CO)C(=O)CCCn2cc(nn2)CO[C@H]1CN(C)S(=O)(=O)c1ccc(Cl)cc1	none (no result: Pf growth 96h, Shiga toxin inh, HCV inh, Pf growth 48h, CHX counter)
O=C(NCC(=O)N(c1ccccc1)C(C(=O)NC1CCCCC1)c1ccncc1)c1ccco1 (stereo not drawn)	none
C(=N\N=C\c1cccs1)/c1cccs1	Pf growth 96h inconclusive, Shiga toxin inh 71, CHX counter 45
COc1ccc(CCCNC(=O)C2CCC(=O)N(Cc3ccccc3F)C2)cc1 (stereo not drawn)	CHX counter 31
COc1ccc(N(C)S(=O)(=O)c2cccc(C(=O)Nc3cccc(C(=O)NC4CC4)c3)c2)cc1	Pf growth 96h 15µM, HCV inh 14µM, Pf growth 48h 5.2µM (no result: Shiga toxin inh, CHX counter)
O=c1c2ccccc2c(C=Nc2ccc(Cl)cn2)c(O)n1-c1cc(Cl)ccc1N1CCOCC1	Pf growth 96h inconclusive
O=C(Cc1ccccc1[N+](=O)[O-])OCC(=O)N1CCN(c2ccccc2)CC1	none (no result: Shiga toxin inh, CHX counter)
O=C(CCCOc1ccccc1)N1CCc2ccccc2C1	Shiga toxin inh 85, CHX counter 39
O=C(CCC(=O)N1CCN(c2ccc(F)cc2)CC1)c1ccc(F)cc1	none
Cc1ccc(C)c(Nc2c([N+](=O)[O-])c(=O)oc3ccccc23)c1	Pf growth 48h inconclusive
O=C1CSC(=S)N1c1ccc(F)cc1	none (no result: AMA1 RON2 block, HCV inh)
O=C(COc1ccc(Br)cc1)N1CCN(Cc2c[nH]c3ccccc23)CC1	AMA1 RON2 block inconclusive, Pf growth 96h inconclusive (no result: Pf growth 48h)
OC(CNCCc1ccc(C(F)(F)F)cc1)COC(c1ccccc1)c1ccccc1 (stereo not drawn)	Pf growth 96h 3.7µM, HCV inh inconclusive (no result: Pf growth 48h)
CCOCCCNC(=S)N1C2CCC1CC(NC(=O)NC13CC4CC(CC(C4)C1)C3)C2 (stereo not drawn)	Pf growth 96h 3.7µM, Pf growth 48h 4.7µM
Cc1ccc(SCCC(=O)NCC2CCCO2)cc1 (stereo not drawn)	CHX counter 13 (no result: Pf growth 96h)
CC1CCCN(S(=O)(=O)c2ccc(S(=O)(=O)N3CCCN(Cc4ccccc4)C3)cc2)C1 (stereo not drawn)	HCV inh inconclusive (no result: Pf growth 96h, Pf growth 48h)
